Hits are enriched below; roughly 4.6% of the tested compounds scored in any of these assays.
NLRP3 yeast inh = NALP3 inhibition in yeast | Yeast reconstituted NLRP3/ASC/caspase-1, beta-gal luminescence, 24 h | inhibition, % at 10 µM | 0.39% of 330,000 active | AID 2825;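 active = inhibition of 50% or more; inactive = inhibition below 50%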;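 also: plate controls were induced DMSO wells for no effect and uninduced yeast grown without galactose for full effect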
tim10-1 inh = tim10-1 yeast growth inhibition. S. cerevisiae tim10-1 ts strain growth, BacTiter-Glo, 24 h. inhibition, % at 20 µM. 2.2% of 330,000 active. AID 463190;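 active = inhibition of at least 40%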;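 also: mutant grown at 25 °C; 0% = DMSO wells with yeast and 100% = wells holding no yeast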
TIM10 inh = growth inhibitors of TIM10 yeast strain | S. cerevisiae TIM10 strain growth, BacTiter-Glo luminescence, 24 h | inhibition, % at 10 µM | 1.4% of 330,000 active;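 active = inhibition of 40% or more at the single tested concentration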;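 also: wild-type TIM10 isogenic control strain grown at permissive 25 °C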
SKKanGAS inh = blocks kanamycin growth of S. pyogenes SKKanGAS strain; BacTiter-Glo, 6 h; inhibition, % at 7.5 µM; 1.3% of 300,000 active; AID 1662;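 active = mean replicate score, as percent of positive control median, at least 50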;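 also: strain carries kanamycin resistance gene driven by streptokinase promoter and grows in 40 µg/ml kanamycin; loss of luminescence reflects streptokinase promoter inhibition or plain growth inhibition; 0% = median of DMSO wells and 100% = positive control at its reference dose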
tim23-1 inh = growth inhibitors of tim23-1 mutant yeast. S. cerevisiae tim23-1 growth, BacTiter-Glo luminescence, 24 h. inhibition, % at 20 µM. 1.3% of 330,000 active;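 active = growth inhibition of the mutant yeast at or above 50%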;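 also: temperature-sensitive mutant grown at 25 °C; plate controls were DMSO-treated mutant yeast for no effect and medium wells lacking yeast for full effect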
tim10-1 confirm = confirmation of tim10-1 mutant yeast growth inhibitors. shares compounds with tim10-1 inh. S. cerevisiae tim10-1 ts strain growth, BacTiter-Glo, 24 h. inhibition, % at 20 µM. 56% of 7,400 active;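 active = inhibition of yeast growth at or above a set limit in either of two repeat tests at 20 µM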;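 also: tim10-1 mutant grown at permissive 25 °C to find synthetic lethal compounds; 0% = DMSO yeast wells and 100% = medium wells without yeast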
TIM10 conf = TIM10 yeast growth inhibition, confirmed; shares compounds with TIM10 inh; S. cerevisiae tim10 strain growth, BacTiter-Glo luminescence, 24 h; inhibition, % at 10 µM; 63% of 4,600 active;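 active = inhibition of yeast growth at or above a set limit in either of two replicates at 10 µM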;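 also: this counterscreen used the strain with wild-type TIM10; 0% = yeast with DMSO and 100% = medium wells lacking yeast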
tim23-1 conf = confirmation of tim23-1 mutant yeast growth inhibitors; shares compounds with tim23-1 inh; S. cerevisiae tim23-1 growth, BacTiter-Glo luminescence, 24 h; inhibition, % at 20 µM; 83% of 4,400 active; AID 463218;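 active = inhibition above about 39% in either of two replicate wells at 20 µM, limit read from the data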;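 also: temperature-sensitive tim23-1 mutant grown at 25 °C; 0% = DMSO wells with yeast and 100% = medium wells without yeast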
An asterisk follows results filed as active; u = inconclusive; x = no result given.

SMILES	NLRP3 yeast inh	tim10-1 inh	TIM10 inh	SKKanGAS inh	tim23-1 inh	tim10-1 confirm	TIM10 conf	tim23-1 conf
COn1c(=O)c(-c2ccccc2)[n+]([O-])c2ccccc21	2	27	19	2	22	x	x	x
O=C(Nc1ccc(-c2cn3ccsc3n2)cc1)C1CCCC1	31	26	59*	0	57*	x	50*	69*
Cc1cc(N2CCCCC2)n2nc(C)c(-c3ccccc3)c2n1	4	43*	20	-7	50*	33*	x	47*
NC(=O)c1c(NC(=O)c2cccs2)sc2c1CCCCCC2	25	46*	23	-1	59*	12	x	58*
CCOC(=O)C1=C(C)N=c2s/c(=C\c3ccc(OCC(=O)O)cc3)c(=O)n2C1c1ccccc1 (configuration not stated)	22	29	8	16	22	x	x	x
Cc1ccc2cccc(OCc3ccc(F)cc3)c2n1	15	17	1	2	28	x	x	x
O=Cc1ccc(O)c2ncccc12	35	44*	54*	33	71*	8	75*	72*
C[C@@H](C(=O)OCC(=O)c1ccc(F)c(F)c1)N1C(=O)C2CCCCC2C1=O (some centres not stated)	24	6	-2	x	3	x	x	x
CS/C(N)=N/N=C/c1cc(Br)cc(Br)c1O	35	47*	71*	u	76*	61*	61*	79*
Cc1ccc(N(C)C(=O)c2ccc3c(Cl)c4c(nc3c2)CCC4)cc1C	12	41*	21	6	55*	35*	x	56*
CCOn1c(=O)c(-c2cccs2)[n+]([O-])c2ccccc21	11	57*	35	-3	62*	41*	x	68*
O=C(c1cccs1)c1no[n+]([O-])c1C(=O)c1cccs1	24	72*	-6	1	81*	87*	x	97*
COc1ccccc1-n1cnc2cc(NCc3cccs3)ccc21	18	45*	45*	19	56*	27	-18	71*
CS(=O)(=O)c1ccccc1-c1nnc(NC(=O)c2ccc(S(=O)(=O)N3CCCC3)cc2)o1	2	8	5	6	15	x	x	x
COC(=O)c1ccc(C(C(=O)NC2CCCCC2)N(Cc2ccc(F)cc2)C(=O)Cc2cccs2)cc1 (configuration not stated)	9	15	-6	18	8	x	x	x
O=C(O)c1ccc(CNCc2cccc(Oc3ccccc3)c2)cc1	0	-11	11	2	3	x	x	x
Cc1ccc2c(c1)sc(=NC(=O)C1CC1)n2C	16	5	-15	-9	-6	x	x	x
CC1CCCCN1c1nc(-c2ccncc2)nc2ccccc12 (configuration not stated)	1	47*	53*	11	53*	43*	41*	53*
CC(=O)Oc1ccc(-c2cccc(C(=O)OCC(=O)N(C)c3ccccc3)c2)cc1	42	46*	21	-18	50*	34*	x	37
Nc1c(Cl)cc(C2=NCCn3nc4cc(C(F)(F)F)ccc4c32)cc1Cl	17	5	2	27	22	x	x	x
Fc1ccc(CCNC(=S)Nc2ccc(F)c(Cl)c2)cc1	34	52*	41*	22	55*	66*	27	75*
COc1cc(/C=C2\SC(=O)NC2=O)ccc1Oc1ccc([N+](=O)[O-])cc1[N+](=O)[O-]	8	17	8	13	3	x	x	x
O=C(NC(=S)NCc1ccccc1)c1ccccc1F	-4	40*	22	1	51*	27*	x	25
Nc1nnc(SC2CC(=O)N(c3ccccc3)C2=O)s1 (configuration not stated)	22	66*	30	2	59*	53*	x	58*
Fc1ccc(N/N=C/c2ccncc2)c(F)c1	19	-11	8	0	17	x	x	x
Cc1cc(Nc2ccc(F)c(F)c2)nc(-c2ccccc2O)n1	-5	17	14	1	-1	x	x	x
Cc1ccccc1NC(=O)/C(C#N)=C/c1ccccc1C(F)(F)F	18	58*	56*	-2	56*	56*	5	58*

Assay outcomes deposited in PubChem BioAssay by several laboratories.
